# Screening data deposited in PubChem BioAssay by National Center for Advancing Translational Sciences (NCATS).
# JMJD2A Tudor inh – JMJD2A Tudor domain (human) inhibition; O75164; AlphaScreen JMJD2A-Tudor / H3K4me3 peptide binding; Potency, µM (series often up to 114 µM), hits mostly inhibitors; hit rate 4.4% among 390,000; AID 504339; further: nearly all actives have a fitted effect of over 50% in size
# HP1b binding inh – HP1-beta chromodomain-methylated histone interaction inhibition; AlphaScreen HP1-beta / biotin-H3K9me3 peptide binding; Potency, µM (highest dose often 114 µM), most hits filed as inhibitors; hit rate 0.56% among 390,000; AID 540317; further: nearly all actives have a fitted effect of over 70% in size
#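 AlphaScreen: HP1-beta (50 nM) preformed 30 min with biotin-H3(1-18)K9me3 peptide (50 nM) in PBS pH 7.4, 0.01% Tween-20. Compound added for 30 min at RT, then streptavidin donor/nickel chelate acceptor beads (10 ug/mL) for 30 min.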
# G9a block – G9a (human) methyltransferase inhibition; G9a H3K9 monomethylation, AlphaScreen, 2 h; Potency, µM (series often up to 102 µM), usual class: inhibitors; hit rate 8.8% among 350,000; AID 504332; further: nearly all actives have a fitted effect of over 75% in size
#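 Enzyme 20 nM + cpd, 15 min RT; add b-H3K9 pep 500 nM / SAM 20 uM; 2 h RT; anti-H3K9me1 Ab 0.5 ug/mL + SA donor / anti-rabbit acceptor beads 20 ug/mL each, 10 min; AlphaScreen read.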
# CtBP-E1A blk – blocks the CtBP interaction with E1A. AlphaScreen GST-E1A/His-CtBP binding, 1536-well; active compounds read low. activity change, % (concentration not given with the values). hit rate 0.49% among 340,000; in the data active means activity change below about -65%; inconclusive means mostly about -30% to -63%
#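 Homogeneous bead-based format: GST-tagged E1A captured on glutathione donor beads, His-tagged CtBP on nickel acceptor beads; compounds precede bead addition by 2 h at 37 °C.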
# BAZ2B block – inhibitors of human BAZ2B bromodomain | Q9UIF8 | AlphaScreen BAZ2B-H3K14Ac peptide displacement | Potency, µM (highest dose often 114 µM), most hits filed as inhibitors | hit rate 4.4% among 360,000; further: nearly all actives have a fitted effect of over 60% in size
#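 In this displacement format the biotinylated H3(5-23) peptide acetylated at Lys14 serves as ligand at 50 nM, with BAZ2B at 50 nM in PBS pH 7.4 containing 0.01% Tween-20. Donor and acceptor beads are 10 ug/mL final.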
# Six1-Eya2 blk – blocks human Six1 binding to Eya2; AlphaScreen GST-Six1/His-Eya2 binding, biochemical; active compounds read low; hit rate 0.56% among 360,000; activity change, % (concentration not given with the values); in the data active means activity change below about -65%; inconclusive means mostly about -30% to -63%
# Target sequence (O00167 whole entry, looked up): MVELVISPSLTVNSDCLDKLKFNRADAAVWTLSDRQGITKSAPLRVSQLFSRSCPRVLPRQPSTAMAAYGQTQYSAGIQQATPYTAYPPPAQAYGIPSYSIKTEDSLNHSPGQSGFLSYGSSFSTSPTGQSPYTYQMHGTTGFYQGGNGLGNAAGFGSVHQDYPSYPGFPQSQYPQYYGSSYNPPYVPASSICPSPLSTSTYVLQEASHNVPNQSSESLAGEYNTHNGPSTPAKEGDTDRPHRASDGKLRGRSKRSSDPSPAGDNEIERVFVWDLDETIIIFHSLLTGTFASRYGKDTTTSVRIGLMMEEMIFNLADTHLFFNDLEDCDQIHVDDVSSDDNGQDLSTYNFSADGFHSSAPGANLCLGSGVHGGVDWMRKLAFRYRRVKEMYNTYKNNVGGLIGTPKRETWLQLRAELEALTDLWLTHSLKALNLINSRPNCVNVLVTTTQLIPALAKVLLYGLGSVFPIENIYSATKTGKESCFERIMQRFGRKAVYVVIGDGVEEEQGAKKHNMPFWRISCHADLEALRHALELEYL
# Target sequence (Q15475 whole entry, looked up): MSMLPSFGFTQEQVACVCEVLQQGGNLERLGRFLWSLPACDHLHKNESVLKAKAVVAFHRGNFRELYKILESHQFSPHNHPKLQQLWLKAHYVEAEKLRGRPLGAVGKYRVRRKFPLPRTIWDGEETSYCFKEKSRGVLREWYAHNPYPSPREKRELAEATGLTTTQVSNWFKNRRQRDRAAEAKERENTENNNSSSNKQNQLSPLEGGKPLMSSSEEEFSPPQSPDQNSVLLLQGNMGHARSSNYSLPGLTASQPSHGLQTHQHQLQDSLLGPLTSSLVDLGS
#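 Six1/Eya2 binding was read as AlphaScreen signal after compounds were pinned into GST-Six1 plus His-tagged Eya2 (5X stock 250/500 nM) in pH 8.0 Tris/NaCl/TCEP buffer, beads added, then incubated 1 h, 37 C, dark.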
# Hits are given with their value; – = inactive; ? = inconclusive; · = no result shown; ! = a repeat was not active; [ ] = another dose, or the depositor's remark. Only some compounds are listed: those with a hit (about 10% of all), similar ones and a draw of the others. Unless noted, the call rests on the fitted dose curve; in most records, active means well fitted inhibition curve with a large enough effect; inconclusive means small, poorly fitted or top-dose-only effect; inactive means no such curve, though single readings can be large or run the other way.
SMILES,JMJD2A Tudor inh,HP1b binding inh,G9a block,CtBP-E1A blk,BAZ2B block,Six1-Eya2 blk
COc1cccc(Cn2c(=O)n(-c3ccccc3C)c(=O)c3c2c2cc(C)ccc2n3C)c1,–,–,?,·,–,·
Cc1nn(-c2cccc(C(F)(F)F)c2)c(=O)c2noc(C)c12,–,–,–,–,–,–
c1coc(C2=Nc3cccc4cccc(c34)N2)c1,–,?,39.8µM,–,?,–
O=C(O)c1ccc(-c2sc(Nc3ccccc3)n[n+]2-c2ccccc2)cc1,45µM,–,·,–,?,–
CCOc1ccc(/C=C2\SC(=O)N(c3ccc(O)cc3)C2=O)cc1OC,–,–,–,–,–,–
N#CCc1c(C#N)c(N)nc(N2CCN(S(=O)(=O)c3ccccc3)CC2)c1C#N,–,–,?,–,–,–
O=C(O)/C=C/C(=O)Nc1ccc(OCc2ccccc2)cc1,–,–,56µM,–,–,–
CC(C)(C)NC(=S)NNC(=O)[C@H]1C[C@@H]1c1ccccc1,–,–,–,–,–,–
CCN(CC(=O)Nc1ccccc1C(F)(F)F)C(=O)c1cc(-c2cccs2)nn1-c1ccccc1,–,–,·,–,–,–
CC(Oc1ccc2ccccc2c1)C(=O)NNC(=O)Nc1ccccc1F (centres undefined),–,–,–,–,–,–
COc1ccccc1-n1nnnc1SCC(=O)N(C)C1CCS(=O)(=O)C1 (centres undefined),–,–,–[12.7 µM],–,–,–
Cc1ccc2c(Cl)cc(Cl)c(OCC(=O)NC(=O)NCc3ccco3)c2n1,?,–,–,–,·,–
O=C1N(Cc2ccccc2)CC2(Br)COCOC12O (centres undefined),3.55µM,7.08µM,·,–,·,–
COc1ccc(NC(=O)Nc2ccc(Br)cn2)cc1,–,–,–,–,–,–
CCCCCCNC(=O)N[C@H](C(=O)NCCC[C@H]1CN2C(=NC[C@H]2C)N1CCC(c1ccccc1)c1ccccc1)C(C)O (some centres undefined),·,·,?,·,20µM,·
Cc1ccccc1C(=O)N1CC(=O)Nc2ccc(F)cc2C1c1ccccc1 (centres undefined),–,–,–,–,–,–
COc1ccc(NC(=O)CN(C)C(=O)c2cc(-c3ccco3)nc3ccccc23)cc1,14µM,45µM,–[0.501 µM],–,32µM,–
Nc1ccc(N=Nc2ccccc2)c2cccnc12,32µM,16µM,13µM,-73,7.9µM,-65
Cc1ccc(-c2nc(S(=O)(=O)c3ccc(C)cc3)c(N(C)C)o2)cc1,?,–,10µM,–,?,–
O=C1c2cccc([N+](=O)[O-])c2C(=O)N1C1CCCCC1,–,–,·,–,–,–
CC(C)(C)c1ccc(OCC(O)CN2CCN(c3ccccn3)CC2)cc1 (centres undefined),–,–,50.1µM,·,?,–
O=C(/C=C/Nc1cccc([N+](=O)[O-])c1)c1cccs1,–,–,40µM,–,–,–
CCC(C(=O)N1CCOCC1)n1nc(C)n2c(cc3cc(C)ccc32)c1=O (centres undefined),–,–,·,–,–,–
CN1CCN(C(CNC(=O)C(=O)Nc2ccc3c(c2)OCO3)c2ccc(F)cc2)CC1 (centres undefined),–,–,50µM,–,–,–
CCC(C)NC(=O)c1cc(-c2cccc(OC)c2)on1 (centres undefined),–,–,–,·,–,·
SMILES,JMJD2A Tudor inh,HP1b binding inh,G9a block,CtBP-E1A blk,BAZ2B block,Six1-Eya2 blk
O=C(COC(=O)COc1ccc(Cl)cc1)NC1CC1,–,–,–[2.33 µM],·,–,–
COc1ccc(CCCc2nnc(SCC(=O)Nc3ccc(OC)cc3)o2)cc1,28.2µM!,–,?,–,–,–
CC(/C=C1\SC(=S)N(NC(=O)c2ccc(C)cc2)C1=O)=C\c1ccccc1,?,–,?,–,?,–
CCOC(=O)C1CCCN(Cc2nc3ccc([N+](=O)[O-])cc3c(=O)n2-c2ccc(OC)cc2OC)C1 (centres undefined),?,–,40µM,–,–,–
CCc1cccc(C)c1NC(=O)COC(=O)CCn1c(C)csc1=O,·,·,·,–,·,–
O=C(CSc1nnc(-c2ccccc2Cl)n1Cc1ccco1)Nc1ccc2c(c1)OCCO2,–[11.4 µM],–,–,?,–,–
Cc1ccc(C2=NN(S(=O)(=O)c3ccccc3)C(c3ccco3)C2)cc1 (centres undefined),–,–,–[12.7 µM],–,–,–
